Each structure is given as a SMILES string. Compounds without any hit were thinned out: in the full panel of roughly 79,000, 15% have a hit. Unmarked numbers belong to inactive results. Rule as the data show it: active = growth inhibition above about 70%; inactive = the rest.

Data on 19 compounds can be found in PubChem BioAssay (NCI).

One assay in a line: NCI Yeast Anticancer Drug Screen. Data for the mec2-1 strain (AID 157). The note with it: S. cerevisiae mec2-1 strain, at 50.0 µM, hits give high values. The gist of the method:
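mec2-1 yeast strain, carrying an alteration in DNA damage repair or cell cycle control, was exposed to compounds; growth inhibition was measured relative to vehicle-treated controls.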
Take `CC(=O)C1=CCC2C3CC(C)=C4CC(O)CCC4(C)C3CCC12C` (centres undefined): the growth inhibition was -1.15%. Same read-out and setting: the value for `O=c1oc(-c2ccc(Cl)cc2)nc2cc(Cl)ccc12` was -14.7%; that for `CC1CC(C)(C)N=C(Cc2ccccc2)O1` (centres undefined) was -11.6%.

A further assay can be described thus: NCI Yeast Anticancer Drug Screen. Data for the mlh1 rad18 strain (AID 175). Conditions: S. cerevisiae mlh1 rad18 strain growth inhibition; at 50.0 µM; hits give high values. The gist of the method: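 Growth inhibition of the yeast strain was measured after compound exposure and expressed relative to vehicle-treated controls. The strain carries defined defects in DNA damage repair.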
For the compound `O=C(O)CSCc1nc2ccccc2[nH]1`, the growth inhibition was 41.8%. On the same count and under the same terms, the result for `COc1cc(-c2cc(=O)c3c(C)cc(O)cc3o2)cc(OC)c1OC` reads 45.6%; that for `OCC1OC(Nc2ccccc2O)C(O)C(O)C1O` (centres undefined), 25.7%.

For the compound `CN(c1ccccc1Cl)S(C)(=O)=O`, the growth inhibition was -0.25%. For the compound `COc1ccc(C(C#N)N2CCOCC2)cc1` (centres undefined), the growth inhibition is 5.35%. The same measure, in the same setting: the result for `Cn1/c(=N\N=C\C(=O)O)sc2ccccc21` reads 10.1%. Turning to `CC1(O)CC2CC1C(C(=O)O)C2C(=O)O` (centres undefined), the growth inhibition was -15.1%. The same measure, in the same setting: the result for `O=C(O)/C=C\C(=O)Nc1ccccc1NC(=O)/C=C/C(=O)O` reads -16.2%; that for `Cc1ccc(S(=O)(=O)Nc2ccccc2C2Nc3ccccc3C(=O)O2)cc1` (centres undefined), -13.1%.

As to `Cn1c(=S)sc2ccc3ccccc3c21`, the growth inhibition was -25.9%. On the same count and under the same terms, the result for `CCOC(=O)NC(C)(C)CN(C(=O)OCC)c1ccccc1` reads -10.7%. Consider `CCCN(CCC)CCC(=O)OCC`, for which the growth inhibition is -10.9%. In the case of `CCOc1ccc(/C=C(/C#N)C(N)=O)cc1`, the growth inhibition was 9.05%. For the compound `C=CCNC(=O)C(O)C(O)C(=O)NCC=C` (centres undefined), the growth inhibition was -21.2%. For `CC(/C=N/N1C(=O)c2ccccc2C1=O)c1ccccc1` (centres undefined), the growth inhibition was -10.8%. For `O=C1OC(c2ccc(Cl)cc2)=N/C1=C\c1ccccc1`, the growth inhibition is -6.65%.
